Among the data in PubChem BioAssay (Tox21) are Potency values, retold here.

Values joined by “and” are separate entries in the source; they are usually repeats but may differ in a detail not shown here. Equal entries are not always repeated. Inconclusive results are not listed. A call without a number means that no potency is given here. Active and inactive are the calls of the source. The call rests on the fitted dose curve; in most records, active means well fitted cell-killing curve with a large enough effect in the repeat runs (not every such curve was filed as active); inconclusive means weak or mixed curves, or effect the other way; inactive means no such curve, though single readings can be large or run the other way.
Potency means the concentration at half of the fitted maximal effect.

The nature of the assay: qHTS assay to identify small molecule antagonists of the farnesoid-X-receptor (FXR) signaling pathway - cell viability counter screen (AID 743221). Further: nearly all actives have a fitted effect of over 50% in size. The conditions noted are these: FXR-bla HEK293T viability, CellTiter-Glo luminescence, 16 h; series mostly up to 62.6 µM. An excerpt: National Center for Advancing Translational Sciences [NCATS]
NIH Chemical Genomics Center [NCGC]
U.S. Environmental Protection Agency [EPA]
National Institutes of Environmental Health Sciences [NIEHS]
National Toxicology Program [NTP]
U.S. Food and Drug Administration [FDA]
The farnesoid-X-receptor (FXR), a nuclear hormone receptor, is highly expressed in liver, intestine, kidney and adrenal cortex. Natural ligands of FXR are the bile acids (Cholic acid, Chenodeoxy cholic acid etc). FXR is an important regulator of diverse metabolic pathways, including the bile acid homeostasis, lipid and glucose metabolisms. FXR regulates the expression of target genes by binding either as a monomer or as a heterodimer with the retinoid X receptor (RXR). Numerous studies have reported that FXR exerts protective function during cholestasis, diabetes, liver regeneration, and cancer. To identify compounds that inhibit FXR signaling, GeneBLAzer FXR-UAS-bla HEK 293T cell line (Invitrogen, Carlsbad, CA) containing a beta-lactamase reporter gene under the control of a UAS response element was used to screen the Tox21 10K compound library. The cytotoxicity of the Tox21 compound library against the FXR-bla cell line was tested in parallel by measuring the cell viability using CellTiter-Glo assay in the same wells.
Tox21 Assay Protocol Summary:
FXR-bla cells were dispensed at 5000 cells/5uL/well in 1536-well black wall/clear bottom plates using a Multidrop Combi (Thermo Fisher Scientific, Waltham, MA) dispenser. After the assay plates were incubated at 37 C and 5% CO2 for 5 h, 23 nL of compounds dissolved in DMSO, positive controls or DMSO only was transferred to the assay plate by a Pintool station (Kalypsys, San Diego, CA), followed by addition of 1 uL Chenodeoxycholic acid (50 uM, final concentration in the wells). The assay plates were incubated at 37C for 16 h. After 1 uL of LiveBLAzerTM B/G FRET substrate was added using a Bioraptr Flying Reagent Dispenser (FRD) workstation (Beckman Coulter, Indianapolis, IN), the plates were incubated at room temperature for 2 h, and fluorescence intensity was measured by an Envision plate reader (PerkinElmer, Shelton, CT). For cell viability readout that measures cytotoxicity, 4uL/well of CellTiter-Glo reagent was added into the assay plates using a Bioraptr FRD. After 30 min incubation at room temperature, the luminescence intensity in the plates was measured using a ViewLux plate reader (PerkinElmer).
In general terms: Quantitative high-throughput screening tests each substance at several concentrations.
Take `CCC1COC(Cn2cncn2)(c2ccc(Cl)cc2Cl)O1` (stereo not given): the Potency entry was “inactive”.

With `CCNc1nc(NC(C)C(C)C)nc(SC)n1` (stereo not given), the Potency result is “inactive”.

Take `CC(Cc1ccc2c(c1)OCO2)NO` (stereo not given): the Potency result is “inactive”.

As for `O=[N+]([O-])C(Br)Br`, the Potency result is “inactive”.

`Nc1cc(Cl)ccc1Cl`: the Potency result was “inactive”.

Turning to `C1=CCC=C1`, the Potency result is “inactive”.

As for `CN1[C@@H]2CC[C@H]1CC(O)C2` (stereo not given in full), the Potency entry was “inactive”.

With `Cc1c([N+](=O)[O-])cc2c(c1[N+](=O)[O-])C(C)(C)CC2(C)C`, the Potency entry is “inactive”.

Consider `COc1ccc2c(c1OC)C(=O)O[C@@H]2[C@H]1c2cc3c(cc2CCN1C)OCO3`, for which the Potency entry was “inactive”.

Take `O=C(N[C@H]1N=C(c2ccccc2F)c2cccc3c2N(CC3)C1=O)c1cc2ccccc2[nH]1`: the Potency entry is “inactive”.

With `COC(=O)c1cc(Oc2ccc(Cl)cc2Cl)ccc1[N+](=O)[O-]`, the Potency entry is “inactive”.

For the compound `CCCCN(CCCC)C(=S)[S-].CCCCN(CCCC)C(=S)[S-].[Ni+2]`, the Potency result was “inactive”.

Turning to `Cc1ccn2nc(S(=O)(=O)Nc3c(F)cccc3F)nc2n1`, the Potency result was “inactive”.

As for `CCC(OC(C)=O)C(CC(C)NC)(c1ccccc1)c1ccccc1` (stereo not given), the Potency was 69.2 µM (active).

With `O=C(O)CCCCCCNC1c2ccccc2CCc2ccccc21`, the Potency entry was “inactive”.

For the compound `CCOC(=O)Cc1ccccc1`, the Potency result was “inactive”.

Consider `[Cl-].[Cl-].[Cl-].[Yb+3]`, for which the Potency entry is “inactive”.

As to `O=Cc1ccccc1`, the Potency result is “inactive”.

Consider `Brc1ccc(Oc2ccc(Br)cc2Br)c(Br)c1`, for which the Potency entry is “inactive”.

As to `[O]=[Cr][O][Cr]=[O]`, the Potency entry is “inactive”.

With `ClCBr`, the Potency result was “inactive”.

For `COCCC#N`, the Potency result is “inactive”.

On to `CNC(=O)CSP(=O)(OC)OC`, for which the Potency result was “inactive”.

As to `[Cl-].[Cl-].[Sn+2]`, the Potency result was “inactive”.

Turning to `c1cc[n+]2c(c1)-c1cccc[n+]1CC2`, the Potency result is “inactive”.

As to `Oc1ccc2[nH]cc(CCCCN3CC=C(c4ccccc4)CC3)c2c1`, the Potency result is “inactive”.

Take `ClC1=C(Cl)[C@]2(Cl)[C@@H]3[C@H]4C[C@H]([C@@H]5O[C@H]45)[C@@H]3[C@@]1(Cl)C2(Cl)Cl`: the Potency entry is “inactive”.

In the case of `CCOP(=S)(OCC)SC(CCl)N1C(=O)c2ccccc2C1=O` (stereo not given), the Potency entry was “inactive”.

With `Cc1ccc(C)c2ccccc12`, the Potency entry is “inactive”.

Regarding `NC1CCC(CC2CCC(N)CC2)CC1` (stereo not given), the Potency entry was “inactive”.

Turning to `O=[N+]([O-])c1ccc(CCl)cc1`, the Potency result is “inactive”.

In the case of `[O]=[Cr](=[O])([OH])[O][Cr](=[O])(=[O])[OH]`, the Potency is 19.7 µM (active) and 24.5 µM (active).

As to `c1csc(-c2ccc(-c3cccs3)s2)c1`, the Potency result was “inactive”.

Regarding `Cc1ccccc1OP(=O)(Oc1ccccc1C)Oc1ccccc1C`, the Potency entry is “inactive”.

On to `C[N+]1(C)[C@@H]2CC[C@H]1CC(OC(=O)C(CO)c1ccccc1)C2` (stereo not given in full), for which the Potency result is “inactive”.

Regarding `C=C(C)C(=O)[O][Sn]([CH2]CCC)([CH2]CCC)[CH2]CCC`, the Potency was 0.977 µM (active).

Consider `O=c1[nH]c(Cl)c(Cl)cc1Cl`, for which the Potency entry was “inactive”.

As for `CCCCCCCc1ccc(O)cc1`, the Potency result was “inactive”.

For the compound `ClC1=C(Cl)[C@]2(Cl)[C@H]3[C@H]([C@@H]4C=C[C@H]3C4)[C@@]1(Cl)C2(Cl)Cl`, the Potency entry is “inactive”.

In the case of `COP(=O)(OC)Oc1ccc([N+](=O)[O-])cc1`, the Potency result is “inactive”.
